# Source: PubChem (Buhrlage Lab, Dana-Farber Cancer Institute and Novartis Institutes for BioMedical Research (Cambridge, Mass))
# An excerpt weighted towards active compounds, which were near 13% of everything screened.
# USP28 inh: inhibitors of human USP28 deubiquitinase; 47,000 compounds, 3% hits; inhibition, % at 25 µM; purified USP28, Ub-rhodamine cleavage fluorescence, 30 min; AID 1645857, 2021; Ubiquitin carboxyl-terminal hydrolase 28 (Homo sapiens), Q96RU2
# USP8 inh: inhibitors of human USP8 deubiquitinase; AID 1645853, 2021; purified USP8, Ub-rhodamine cleavage fluorescence, 30 min; Ubiquitin carboxyl-terminal hydrolase 8 (Homo sapiens), P40818; inhibition, % at 20 µM; 47,000 compounds, 4.2% hits
# USP30 block: inhibitors of human USP30 deubiquitinase | Ubiquitin carboxyl-terminal hydrolase 30 (Homo sapiens), Q70CQ3 | purified USP30, Ub-rhodamine cleavage fluorescence | inhibition, % at 25 µM | 47,000 compounds, 5.3% hits | AID 1645860, 2021
# Target sequence (Q70CQ3 whole entry, looked up): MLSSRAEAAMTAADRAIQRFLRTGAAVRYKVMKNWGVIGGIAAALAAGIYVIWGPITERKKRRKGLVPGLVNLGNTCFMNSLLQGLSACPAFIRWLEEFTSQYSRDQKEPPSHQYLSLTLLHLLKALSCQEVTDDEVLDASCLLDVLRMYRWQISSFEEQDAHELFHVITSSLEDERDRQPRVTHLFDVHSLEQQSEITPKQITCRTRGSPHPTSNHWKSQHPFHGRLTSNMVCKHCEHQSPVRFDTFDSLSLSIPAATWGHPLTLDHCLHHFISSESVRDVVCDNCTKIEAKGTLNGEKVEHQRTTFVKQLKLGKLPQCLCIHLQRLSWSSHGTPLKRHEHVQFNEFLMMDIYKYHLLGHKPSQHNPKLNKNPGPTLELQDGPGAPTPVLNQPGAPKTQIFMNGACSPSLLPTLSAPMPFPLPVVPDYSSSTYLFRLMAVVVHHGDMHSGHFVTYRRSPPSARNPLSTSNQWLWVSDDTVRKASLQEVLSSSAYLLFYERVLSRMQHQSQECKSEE
# USP17 block: inhibitors of human USP17 deubiquitinase | 47,000 compounds, 6.5% hits | Ubiquitin carboxyl-terminal hydrolase 17-like protein 5 (Homo sapiens), A8MUK1 | purified USP17, Ub-rhodamine cleavage fluorescence, 3 h | AID 1645855, 2021 | inhibition, % at 50 µM
# * marks the source's active call; other numbers are inactive results; i = inactive; . = no result shown. No stated cut-off is given here; in the data, active means inhibition above about 30%; inactive means the rest.
SMILES,USP28 inh,USP8 inh,USP30 block,USP17 block
Cc1ccc(NC(=O)c2ccn(COc3ccccc3Cl)n2)nc1,19.2,21.3,48.1*,33.0*
CC(=O)N1CCc2cc(S(=O)(=O)Nc3ccc4cn[nH]c4c3)ccc21,-10.7,5.9,-112.4,29.4
Cc1cc(=O)[nH]c(SCC(=O)c2cc(C)n(CCC3=CCCCC3)c2C)c1C#N,-57.8,49.2*,-270.9,47.3*
CN1c2ccc(Cl)cc2-c2nc(SCC(=O)Nc3ccc(F)cc3)ncc2S1(=O)=O,11.8,50.3*,27.6,7.0
CC(=O)Nc1ccc(S(=O)(=O)NCCn2c(C)cc3ccccc32)cc1,-36.2,-62.1,-162.2,34.4*
O=C(CCCn1c(=O)c2ccccc2n(CC(=O)N2CCN(c3ccccc3)CC2)c1=O)NCc1ccco1,-4.4,35.8*,-18.4,.
CC(NC(=O)c1ccc(-c2cccnc2)nc1)c1ccccc1 (configuration not stated),-12.0,-10.1,-5.3,-8.6
CC1(C)Cc2c(sc3nc(Cc4ccccc4)nc(SCC(=O)Nc4ccccc4)c23)CO1,18.3,9.2,55.6*,34.9*
Cc1cc(N2CCOCC2)nc2ccc(NC(=O)CC3CCCC3)cc12,3.2,9.5,12.4,-5.5
COc1cccc(-c2nn(C)c3c2[C@H]2CN(Cc4cccnc4)C[C@H]2C3)c1,-1.2,-3.0,-1.3,0.9
Cc1cc(-c2nnc(SCC(=O)N3CCCc4ccccc43)o2)no1,-29.2,16.2,-92.3,40.6*
O=C(Cc1ccccc1)NC1CC(=O)N(c2ccc(F)cc2)C1 (configuration not stated),-16.7,-5.8,-0.1,.
Cc1cccc(CNC(=O)C2CCCN(c3nnc4ccccn34)C2)c1 (configuration not stated),3.2,5.6,-7.9,-0.8
Cc1cnnn1-c1ccc(C(=O)Nc2ccc(Cl)cc2Cl)cc1,36.9*,59.1*,80.8*,84.4*
Cc1cccc(CNC(=O)c2cccc(-c3cnc(N4CCCC4)nc3)c2)c1,-6.7,-3.3,7.0,-3.3
CC(C)(OC(=O)c1ccccc1)[C@H]1Cc2cc3ccc(=O)oc3cc2O1,13.8,12.1,25.6,12.9
O=C1CC(c2ccco2)CC2=C1C(c1ccc(Cl)cc1)Nc1ccccc1N2 (configuration not stated),-61.5,-14.7,-430.4,-27.8
COc1cccc(NC(=O)CSc2cc(C)c3cc(S(=O)(=O)N(C)C)ccc3n2)c1,-12.3,-3.5,-60.7,-19.4
COc1ccc(N2CCn3c(SCC(=O)Nc4cc(C)cc(C)c4)nnc32)cc1,-6.2,49.9*,34.7*,.
O=C(NCc1ccc2c(c1)OCO2)c1cc([N+](=O)[O-])ccc1N1CCCCC1,23.0,-68.5,32.9*,5.7
O=C(CCc1c[nH]c2ccccc12)Nc1ccc(N2CCOCC2)cc1,61.6*,8.3,33.5*,60.2*
CCOc1ccc2ccccc2c1C(=O)N1CC(=O)Nc2ccc(C)cc2C1c1ccc(F)cc1 (configuration not stated),16.9,13.1,42.6*,8.7
Cc1cccc(NC(=O)c2nc(N3CCOCC3)c3cnn(C)c3n2)c1,19.2,1.4,41.9*,44.2*
COc1ccc(-c2cc3c(=O)n(CC(=O)Nc4ccccc4C)ccn3n2)cc1,5.7,30.8*,31.1*,36.4*
CN1CC2(COc3ccccc31)CN(S(=O)(=O)c1cccc(F)c1)CCO2 (configuration not stated),2.5,4.3,17.3,5.0
SMILES,USP28 inh,USP8 inh,USP30 block,USP17 block
CC(C)C12CN3CC(C(C)C)(CN(C1)C3[C@@H](O)[C@H](O)[C@H](O)[C@@H](O)CO)C2=O (some centres not stated),11.2,6.0,30.2*,7.3
O=C(CSc1nnc2c3ccccc3nc(-c3ccco3)n12)N1CCCc2ccccc21,-25.8,33.5*,-13.5,-18.0
COc1ccc(-n2nnc(C(C)=O)c2NC2CC2)cc1,-0.9,0.7,0.8,1.4
Fc1cccc(CNc2cc(-n3ccnc3)ncn2)c1,31.9*,16.5,15.3,3.9
O=C(Nc1ccccc1)c1ccc(-c2ccccc2)s1,.,2.4,.,54.0*
CSCCC(NC(=O)c1cccs1)c1nnc2ccccn12 (configuration not stated),-0.3,1.2,-0.6,-1.3
Cc1ccc2nc(NC(=O)c3ccccc3Cl)[nH]c(=O)c2c1,-5.8,-0.7,-13.0,46.0*
CSc1ncc(C(=O)NC2CC2)c(-c2ccccc2)n1,3.7,7.4,0.4,3.9
O=C(c1cccc(Cl)c1)N1CCN(c2cc(-c3cccnc3)[nH]n2)CC1,-7.7,-15.1,-22.0,-19.0
CC1(c2ccco2)NC(=O)N(CC(=O)Nc2ccc(N3CCCCCC3)cc2)C1=O (configuration not stated),-0.3,21.1,-7.4,43.7*
COCCCNc1cc(-c2cncc(-c3cccs3)c2)nc(-c2ccccc2)n1,0.0,18.9,9.4,14.0
COc1ccc(Nc2nc3c(S(=O)(=O)c4ccc(C(C)C)cc4)nnn3c3ccccc23)cc1,10.1,4.8,31.5*,23.5
COc1cc(O)c2c(=O)oc3c(O)c(OC)cc(C)c3c2c1,-8.8,2.7,12.6,-5.9
O=C(N1CCOCC1)N1CCC2(C1)c1ccccc1S(=O)(=O)N2CC1CC1 (configuration not stated),4.5,14.5,2.2,1.5
COc1cccc(NC(=O)CCc2c(C)nn(-c3cc(N4CCCCC4)ncn3)c2C)c1,68.5*,-24.9,9.4,0.2
O=C(Nc1nnc(-c2ccccc2Cl)o1)C1CCCCC1,-2.4,10.4,8.0,15.4
Cc1ccc(C(=O)Nc2c(-c3ccc4c(c3)OCO4)c(=O)c3ccccc3n2C)cc1,45.6*,41.5*,-4.9,37.2*
O=C(Nc1ccccc1Cl)c1ncoc1-c1cccs1,-0.3,-15.6,2.6,-11.8
O=C1CCCC[C@@H]2[C@@H](N1)[C@H](c1ccccc1)CN2C(=O)COc1ccccn1,-4.6,11.9,-6.0,9.0
O=C(c1ccco1)[C@@H]1[C@@H]2C(=O)N(c3ccc(Cl)c(C(F)(F)F)c3)C(=O)[C@@H]2C2c3ccccc3C=CN21 (some centres not stated),-148.1,7.9,i,-15.4
COc1ccc(-c2noc([C@@H]3C[C@H](NC(=O)Nc4cccc(C#N)c4)CN3C)n2)cc1,21.2,-3.1,36.5*,24.7
COc1ccc(C)cc1NC(=O)CN1CCC(Cc2ccccc2)CC1,2.2,5.0,17.7,20.8
Cc1cc(C)cc(NC(=O)CCc2c(C)nn3cnnc3c2C)c1,4.5,1.4,10.2,7.2
COC(=O)c1cccc(Nc2c(-c3cccc(O)c3)nc3cnccn23)c1,-17.8,-7.9,-121.7,-41.7
CC(Sc1oc(-c2ccco2)nc1S(=O)(=O)c1ccc(Cl)cc1)c1ccccc1 (configuration not stated),-70.1,0.3,-332.3,4.3
Cc1ccc(C)c(OCCOCCN2CCNCC2)c1C,2.0,-9.2,5.6,-0.6
CS(=O)(=O)N1C[C@@H]2OCC(=O)N(CC3CC3)[C@@H]2C1,-8.3,-12.4,-10.3,-1.2
O=C(NC1CCCCC1)C1CCCN(Cc2ccccn2)C1 (configuration not stated),3.6,0.0,11.4,1.9
